# Source: PubChem BioAssay AID431 (Sanford-Burnham Center for Chemical Genomics, 2006)
# Among all 63,000 compounds or so, about 1,100 (1.7%) were called active. The sample as a whole holds a higher share of actives than the screen did. Results with a measured potency or affinity are listed apart. A number with no mark means an inactive call.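 The calls were made as follows: active = compounds whose percent cytotoxicity in the single-dose primary screen, scaled between solvent and toxic-drug controls, exceeds 50; inactive = the rest.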
# Assay: viability loss of HPDE-C7K cells – cell-based, fluorescence, HTS, primary screen (AID 431);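 also: 0% = DMSO solvent wells and 100% = doxorubicin-treated wells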
# Details: HPDE-C7K KRASV12 cells, Alamar Blue viability, 48 h; at 10 µM; stronger effect = higher value
row,SMILES,cytotoxicity
1,Cn1c(=O)oc2cc(S(=O)(=O)NC3CCCc4ccccc43)ccc21 (stereo not drawn),-4%
2,CSc1ccccc1NC(=O)c1ccco1,4.6%
3,Cn1nnnc1SCC(=O)N1CCN(c2cccc(Cl)c2)CC1,14.5%
4,CSc1nc(SCC(=O)NCc2ccco2)c2c3c(sc2n1)CN(C)CC3,4.2%
5,CC1CCCCN1S(=O)(=O)c1ccc(S(=O)(=O)N2CCN(c3ccc(F)cc3)CC2)cc1 (stereo not drawn),-7.9%
6,Cc1occc1-c1nc(-c2ccccn2)no1,-13.5%
7,O=C(COC(=O)c1ccc2c(c1)OCO2)NCc1ccc(Cl)cc1,8.3%
8,Cc1cc(Br)c(S(=O)(=O)NCCN2CCOCC2)cc1C,8.4%
9,CCOc1nc(-c2ccccc2)ccc1-c1noc(-c2ccc(OC)c(OC)c2)n1,20.5%
10,COCCSc1nnc(-c2cccc(C#N)c2)n1C,-2.9%
11,Cc1onc(-c2ccccc2)c1C(N)=O,50.5% (active)
12,O=c1[nH]c(NCCCO)nc2c1C1(CCCC1)Cc1ccccc1-2,26.4%
13,Cc1ccc(CCNC(=O)c2nnn(-c3cc(C)cc(C)c3)c2N)cc1,8.1%
14,Nc1c(S(=O)(=O)c2cccs2)c2nc3ccccc3nc2n1/N=C/c1cccc(O)c1,65.7% (active)
15,Cc1cccc(-n2c(CCCN3C(=O)c4ccccc4C3=O)nc3ccccc3c2=O)n1,-9.8%
16,CCOC(=O)c1ccc(N2C(=O)CC(NC3CCN(C(=O)c4ccc(F)cc4)CC3)C2=O)cc1 (stereo not drawn),-19.3%
17,COc1ccc2c(c1)c(=O)c(Br)c(C)n2Cc1ccccc1,0.5%
18,O=C(COc1cc(Cl)ccc1Cl)Nc1nnc(CC(=O)N2CCOCC2)s1,-20%
19,Cc1nc2ccccc2c(=O)n1/N=C/c1c(O)ccc2oc3c(c12)CCCC3,72.1% (active)
20,c1nc(N2CCN(Cc3ccc4c(c3)OCO4)CC2)c2[nH]cnc2n1,-0.7%
21,COCCN(C(=O)CCC(=O)Nc1cccnc1)C(C(=O)NC1CCCCC1)c1ccccc1 (stereo not drawn),-2.1%

row,SMILES,cytotoxicity
1,COc1c(C)cc(Br)cc1C(=O)Nc1ccc(N2CCN(S(C)(=O)=O)CC2)cc1,1.2%
2,COc1ccc(Nc2cc(C)nc(-n3nc(C)cc3C)n2)cc1,79.2% (active)
3,O=C(C1CCN(S(=O)(=O)c2cccnc2)CC1)N1CCN(C2CCCC2)CC1,-8.1%
4,CCOc1ccc(-c2nc(N)nc(C)c2-c2ccc(OC)c(OC)c2)c(O)c1,9.6%
5,N#CCCn1c(-c2nonc2NC(=O)c2ccccc2Cl)nc2ccccc21,41.9%
6,Cn1c(-c2ccc3c(c2)OCO3)cnc1NC(=O)CCC(=O)NCCc1ccccc1,-0.9%
7,COc1ccc(Nc2cc(=O)n(C3CCCCC3)c(=O)[nH]2)c(OC)c1,-8.6%
8,O=C(NCc1ccccn1)C1CCN(S(=O)(=O)c2cccs2)CC1,-6.5%
9,Cc1cccc(S(=O)(=O)C(C#N)c2nc3ccccc3nc2N2CC(C)OC(C)C2)c1 (stereo not drawn),7.7%
10,CCc1ccc2[nH]c(=O)c(CN(Cc3ccc4c(c3)OCO4)Cc3nnnn3C3CCCC3)cc2c1,54.8% (active)
11,Cc1ccc(S(=O)(=O)/C(C#N)=C/c2c(N3CCN(C)CC3)nc3ccccn3c2=O)cc1,-0.5%
12,CC(=O)Nc1nonc1NC(C)=O,-9.1%
13,O=C(Nc1sc2c(c1C(=O)O)CCCCC2)c1ccco1,3.9%
14,CCCNC(=O)Cc1ncn[nH]1,3.6%
15,CCOC(=O)C(Cc1ccccc1)C(=O)Nc1nccs1 (stereo not drawn),15.3%
16,NC1=NC2(CCN(Cc3ccccc3)CC2)n2c(nc3ccccc32)N1,1%
17,c1ccc(-c2nnc(N3CCN(c4ccccn4)CC3)c3ccccc23)cc1,-2.1%
18,CC1CCN(c2nc3c(c(=O)[nH]c(=O)n3C)n2Cc2ccccc2Cl)CC1,8.5%
19,Cc1ccc(-c2cc(C(=O)N3CCN(c4ncccn4)CC3)c3ccccc3n2)cc1,58.8% (active)
20,N#C/C(=C\c1ccc(O)c(O)c1)C(=O)NCCCc1ccccc1,54.7% (active)
21,Cn1c(=O)oc2cc(S(=O)(=O)NCCc3ccccc3)ccc21,-10.4%

row,SMILES,cytotoxicity
1,CCOc1ccc(C(C)(N)C(=O)O)cc1 (stereo not drawn),5.7%
2,S=C(N=Nc1ccccc1)NNc1ccccc1,50.5% (active)
3,CCN(CCNC(=O)C1CCN(S(C)(=O)=O)CC1)c1ccccc1,-4.7%
4,COc1ccc(CNC(=O)C(C#N)c2nc3ccccc3nc2N2CCN(C)CC2)cc1 (stereo not drawn),76.5% (active)
5,Cn1c(-c2ccccc2)cnc1SCC(=O)NCc1ccco1,-16.1%
6,O=C(Nc1ccccc1C(=O)NCc1ccco1)c1ccco1,7.2%
7,Cc1cc(NC(=O)c2cc3n(n2)C(C(F)(F)F)CC(c2ccc(Cl)c(Cl)c2)N3)no1 (stereo not drawn),14.7%
8,Cc1cc(C)n(CC(O)COCc2ccco2)n1 (stereo not drawn),-7.5%
9,Cc1c(NC(=O)NC(=O)c2ccc(F)cc2)c(=O)n(-c2ccccc2)n1C,-11.2%
10,COC(=O)c1ccsc1NC(=O)CN1C(=O)CCC1=O,-1.3%
11,CCC(c1nnnn1Cc1ccccc1)N1CCN(C(=O)c2ccco2)CC1 (stereo not drawn),-1.7%
12,CCOc1cc(CNc2ncnc3nc[nH]c23)ccc1OC,6.5%
13,COc1ccc(Cl)cc1S(=O)(=O)n1nnc2ccccc21,4.4%
14,CCSc1ccccc1C(=O)Nc1cc(C)on1,-0.6%
15,COc1ccc(CCNC(=O)c2c(O)c3cccc4c3n(c2=O)CC4)cc1OC,3.1%
16,CN1C(=O)CSc2ccc(NC(=O)N3CCC(N4CCCCC4)CC3)cc21,-15.1%
17,O=c1c2ccccc2nc(SCc2cc(F)cc3c2OCOC3)n1Cc1ccco1,-5.3%
18,CSc1nc2ccc(S(=O)(=O)NC3CCCCC3)cc2s1,6.2%
19,Cc1c(C(=O)OCCOC(C)C)[nH]c2c1C(=O)CC(c1ccco1)C2 (stereo not drawn),68.1% (active)
20,Cc1cc(/C=N\O)c(C)n1-c1ccncc1,3.4%
21,Cc1noc(C)c1COC(=O)c1ccc2c(c1)OCCO2,4.7%
